Most compounds without a hit are left out; they make up all but 1% or so of the library.
EBNA-1 inhibitor: EBNA-1 DNA-binding inhibitors, primary screen, biochemical, fluorescence polarization; 300,000 tested, 0.34% active; inhibition, % at 14.8 µM; in the data active = inhibition above about 28%
EBV gp42 block: Epstein-Barr virus gp42 inhibitors, primary screen, biochemical, uHTS, fluorescence polarization. inhibition, % (tested at 21.74 µM). AID 1085, 2008. 220,000 tested, 0.42% active. Fluorescence polarization binding assay, mP read-out; in the data active = inhibition above about 50%
MEX-5 binding: MEX-5 zinc finger RNA-binding disruptors – biochemical, C. elegans, fluorescence polarization, MLPCN library, primary screen; Zinc finger protein mex-5 (Caenorhabditis elegans), Q9XUB2; MEX-5/FITC-TCR2 RNA binding; active compounds read low; activity score (negative = inhibition of binding), % at 10 µM; 300,000 tested, 0.38% active; AID 1832, 2009;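 active = inhibition past about -25% in most replicates, and total fluorescence under double the plate's negative control median, limit read from the data; inconclusive = replicates evenly split on the limit, or fluorescence at least double controls; inactive = too little inhibition in most replicates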;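 note: 0% = DMSO and -100% = 5 µM competing unlabeled TCR2 RNA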
ZTA counter: ZTA (EBV) inhibition in EBNA-1 counter-screen; ZTA-DNA binding, fluorescence polarization; inhibition, % at 11 µM; 320,000 tested, 0.15% active; AID 2234; in the data active = inhibition above about 33%
Target sequence (P03206 whole entry, looked up): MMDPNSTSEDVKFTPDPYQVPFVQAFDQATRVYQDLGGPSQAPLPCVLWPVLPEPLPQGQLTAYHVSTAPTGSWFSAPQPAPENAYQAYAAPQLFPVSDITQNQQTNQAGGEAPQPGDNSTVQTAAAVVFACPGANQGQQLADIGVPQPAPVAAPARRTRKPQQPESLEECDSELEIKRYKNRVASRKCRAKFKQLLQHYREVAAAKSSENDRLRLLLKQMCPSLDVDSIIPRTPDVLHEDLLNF
* = called active by the depositor; ? = inconclusive; · = no result shown; ! = a repeat was not active.

SMILES	EBNA-1 inhibitor	EBV gp42 block	MEX-5 binding	ZTA counter
C=CCn1c(O)c(/C=C2/C=CC=N2)c(=O)[nH]c1=O	4	-34	-1	-5
CCn1c(NN=O)nc2ccccc21	-9	-15	-2	-5
Cc1cc(OCC(=O)N2CCC(C(=O)O)CC2)c2c3c(c(=O)oc2c1)CCC3	1	·	1	11
CCOc1ccc(-n2c(O)c(C=Nc3ccc(N(CC)CC)cc3)c(=O)[nH]c2=O)cc1	-8	82*	-19	7
O=C(N/N=C/c1c(O)n(Cc2ccccc2)c(=O)[nH]c1=O)c1ccccc1O	-1	-10	-36*	9
CCN(CC)c1ccc(N=Cc2c(O)n(Cc3ccccc3)c(=O)[nH]c2=O)cc1	-7	-8	-29*!	-11
C=CCn1c(O)c(C(C)=Nc2ccc(N(C)C)cc2)c(=O)[nH]c1=O	58*	-3	0	150*
COC1CC(OC2CCC3(C)C(CCC4C3CCC3(C)C(C5=CC(=O)OC5)C(OC(C)=O)CC43O)C2)OC(C)C1OC1OC(COC2OC(CO)C(O)C(O)C2O)C(O)C(O)C1O (stereo not drawn)	-3	-14	1	6
Cc1ccccc1N1C(=O)NC(=O)/C(=C\c2ccc3c(c2)CCCN3Cc2ccccc2)C1=O	1	171*	1	0
COC(=O)C1=CO[C@@H](C)[C@@H]2CN(CCc3c[nH]c4ccccc34)CC[C@H]12	8	·	0	10
NC1=NC(=O)C(c2ccccc2)O1 (stereo not drawn)	·	-9	·	·
CC(C)[C@@]1(NC(=O)[C@@H]2C[C@@H]3c4cccc5[nH]cc(c45)C[C@H]3N(C)C2)O[C@@]2(O)[C@@H]3CCCN3C(=O)[C@H](Cc3ccccc3)N2C1=O	3	12	1	-8
CN(C)c1ccc(/C=C/c2cc[n+](C)c3ccccc23)cc1	·	-9	·	·
CN1C(=O)c2ccccc2Sc2ccc(C(=O)N3CCC4(CC3)OCCO4)cc21	13	2	0	9
CC1CN2c3ccc([N+](=O)[O-])cc3CC3(C(=O)N(C)C(=O)N(C)C3=O)C2C(C)O1 (stereo not drawn)	0	-16	-1	-7
CC(C)C[C@H]1C(=O)N2CCCC2[C@]2(O)O[C@](NC(=O)[C@@H]3C=C4c5cccc6[nH]cc(c56)CC4N(C)C3)(C(C)C)C(=O)N12 (stereo partly drawn)	6	97*	-7	-3
O=c1[nH]c(=O)n(Cc2ccccc2Cl)c(O)c1/C=C1/C=CC=N1	-10	58*	-10	1
CN1Cc2c(c(C#N)c(N)n(C)c2=S)CC1(C)C	2	52*	-48*	13
COc1ccc(CN2C(=O)NC(=O)/C(=C\c3ccco3)C2=O)cc1	-22	-11	-46*	-9
Cc1ccc(/C=C2/Sc3ccc(C(=O)N4CCC5(CC4)OCCO5)cc3NC2=O)cc1	4	·	-29*	10
O=C(N/N=C/c1c(O)n(Cc2ccc(F)cc2)c(=O)[nH]c1=O)c1ccccc1O	2	-3	?	0
COc1cccc(C2CCN(CC(=O)Nc3cc(Cl)ccc3OC)CC2O)c1 (stereo not drawn)	-2	·	1	-9
COC(=O)C1=C(c2ccc(C(C)=O)cc2)C[C@@H]2CC[C@H]1N2C(=O)NCc1ccc(C(F)(F)F)cc1	·	·	·	-7
CC[n+]1c(/C=C/C=C/c2ccc(N(C)C)cc2)sc2ccccc21	105*	-9	-28*	164*
CCN1C[C@]2(CO)CC[C@H](OC)[C@@]34C5C[C@H]6[C@H](OC)C5[C@](O)(C[C@H]6OC)[C@@](O)(C(OC)C23)[C@@H]14 (stereo partly drawn)	-9	·	1	2
O=[N+]([O-])c1cccc(NP(=O)(Oc2ccccc2)Oc2ccccc2)c1	-3	·	-1	-1
CC(C)[C@H]1C(=O)N2CCC[C@H]2[C@]2(O)O[C@](NC(=O)[C@@H]3C=C4c5cccc6[nH]cc(c56)C[C@H]4N(C)C3)(C(C)C)C(=O)N12	-2	112*	·	-3
Cc1cc(/C=C2\C(=O)NC(=O)N(Cc3ccccc3)C2=O)c(C)n1C1CC1	13	27	-58*	-11
CN1CCC2(CC1)C(C#N)=C(N)NC(S)=C2C#N	3	-2	-43*!	11
CC(C)[C@@]1(NC(=O)[C@@H]2C=C3c4cccc5[nH]cc(c45)C[C@H]3N(C)C2)O[C@@]2(O)[C@@H]3CCCN3C(=O)[C@H](Cc3ccccc3)N2C1=O	·	112*	·	·

Compound activity as filed in PubChem BioAssay.
